# Measurements as given in the supplement of paper PMC3334620.
# The full ranking holds about 33,000 sequences; the median of “E-score (-0.5 to 0.5)” is about -0.054, and the highest 2% start at about 0.39. What follows is part of a selection rich in the highest values, with near analogues and random picks from the rest.
# Target: Ylr278c (UniProt Q05854)
# Test: PBM E-score (8-mer binding enrichment) (E-score (-0.5 to 0.5)); higher = stronger / more preferred TF binding
# Conditions: protein concentration: 200 nM; construct: GST-DNA-binding domain
# Protocol: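 Universal 'all 10-mer' protein binding microarrays (Agilent AMADID 015681) probed with GST-tagged S. cerevisiae TFs (full-length or DBD) made by in vitro transcription/translation (PURExpress), about 100-200 nM. Bound TF was detected with fluorescent anti-GST. Each ungapped 8-mer (which stands for itself and its reverse complement) is scored by the PBM enrichment score (E-score), a modified Wilcoxon-Mann-Whitney statistic from -0.5 to +0.5, computed with the Universal PBM Analysis Suite. Scale: above 0.35 generally sequence-specific binding.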
# UniProt Q05854, sequence (Q05854 whole entry): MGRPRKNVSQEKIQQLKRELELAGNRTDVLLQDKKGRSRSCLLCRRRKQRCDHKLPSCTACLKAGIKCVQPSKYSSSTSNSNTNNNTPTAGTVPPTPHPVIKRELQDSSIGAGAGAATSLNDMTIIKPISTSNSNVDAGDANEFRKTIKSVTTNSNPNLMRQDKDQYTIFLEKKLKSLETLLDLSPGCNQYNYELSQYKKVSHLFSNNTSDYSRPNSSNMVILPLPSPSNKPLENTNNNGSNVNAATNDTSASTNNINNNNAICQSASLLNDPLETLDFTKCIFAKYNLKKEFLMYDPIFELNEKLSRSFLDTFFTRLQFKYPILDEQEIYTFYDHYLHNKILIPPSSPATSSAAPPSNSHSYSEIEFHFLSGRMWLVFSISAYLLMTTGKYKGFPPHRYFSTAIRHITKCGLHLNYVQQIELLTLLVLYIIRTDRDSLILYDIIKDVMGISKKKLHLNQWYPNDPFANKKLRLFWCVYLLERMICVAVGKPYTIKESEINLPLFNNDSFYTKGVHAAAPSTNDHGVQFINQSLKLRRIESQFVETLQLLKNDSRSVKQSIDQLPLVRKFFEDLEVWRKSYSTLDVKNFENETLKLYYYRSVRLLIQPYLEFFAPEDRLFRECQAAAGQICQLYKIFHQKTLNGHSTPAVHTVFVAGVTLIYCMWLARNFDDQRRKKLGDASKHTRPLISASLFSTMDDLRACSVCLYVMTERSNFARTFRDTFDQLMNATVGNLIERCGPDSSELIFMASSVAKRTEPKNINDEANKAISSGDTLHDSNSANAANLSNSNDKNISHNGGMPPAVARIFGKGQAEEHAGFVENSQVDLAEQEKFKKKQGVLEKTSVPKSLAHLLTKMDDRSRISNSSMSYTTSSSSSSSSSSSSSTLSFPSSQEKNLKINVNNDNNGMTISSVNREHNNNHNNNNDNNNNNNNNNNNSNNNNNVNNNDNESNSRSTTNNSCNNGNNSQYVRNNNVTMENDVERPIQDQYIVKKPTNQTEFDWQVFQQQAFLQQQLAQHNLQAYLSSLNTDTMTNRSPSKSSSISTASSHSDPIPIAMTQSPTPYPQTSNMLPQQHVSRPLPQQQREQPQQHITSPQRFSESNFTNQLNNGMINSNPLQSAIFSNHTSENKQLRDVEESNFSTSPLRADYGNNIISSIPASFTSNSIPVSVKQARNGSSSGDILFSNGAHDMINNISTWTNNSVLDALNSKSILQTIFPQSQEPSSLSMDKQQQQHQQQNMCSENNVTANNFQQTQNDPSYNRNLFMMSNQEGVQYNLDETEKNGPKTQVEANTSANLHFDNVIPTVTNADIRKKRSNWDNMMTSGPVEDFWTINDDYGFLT
row,Sequence,PBM E-score
1,AAGCAAAT,-0.19
2,GTTCGGAA,0.403
3,AGGCGGAG,0.39
4,ACATCCGA,0.356
5,GTTCAGGA,-0.0137
6,GACGGAAA,0.35
7,ATACCCCC,0.0218
8,AGTGTTAT,-0.0541
9,GACCGGAA,0.389
10,ATACCCCG,0.401
11,ATACTGCC,0.013
12,AGGAACAG,-0.279
13,CGGAGCAA,0.456
14,GAGAGTTA,-0.158
15,AATCGAGA,-0.115
16,ATCTCGGG,0.278
17,AGGAAATA,0.0859
18,ATGCTCCG,0.425
19,AATGAACA,-0.117
20,TAAGTATA,-0.0135
21,CCCTCCGC,0.259
22,CGGGAGCC,0.0673
23,CTGAAATC,0.0679

row,Sequence,PBM E-score
1,CCGTTGTC,0.233
2,AACGCGGC,0.183
3,CCCGGGAC,0.394
4,ACGGCCCC,-0.034
5,CAAGTGCA,-0.362
6,GTCATGAC,0.0612
7,CACCGCTG,-0.0372
8,ATAGCGAA,-0.144
9,GCAACACC,0.113
10,ATATGCTA,-0.0729
11,CTGATTTC,-0.0243
12,AATTCCCT,-0.103
13,GGGAAATA,0.0851
14,AGACGCAG,-0.164
15,ACGGAGCC,0.385
16,AATTCCGG,0.48
17,TACCCGAA,0.0727
18,ATCCGATA,0.399
19,ACCCCGGC,0.355
20,AAGCCCGT,0.0339
21,CCATAGGG,-0.154
22,CGAATCCA,-0.0549
23,TTCGGAAA,0.419

row,Sequence,PBM E-score
1,AGTCCGGA,0.476
2,AGCAAGAC,-0.0712
3,ACTCGGAA,0.398
4,ATGCAAGA,-0.214
5,CACCGAAG,0.167
6,AAATCAAC,-0.111
7,CAGGAGAA,0.0274
8,ATGCTGGC,-0.147
9,GATCTGGC,0.0483
10,CAACTCGG,0.139
11,ACTAATGC,0.126
12,AGAAGTCA,-0.0826
13,GGACACAC,0.149
14,GGCACTAC,-0.0733
15,GTGGCCCA,-0.196
16,ACCCGGTG,0.277
17,GGAGCGGA,0.396
18,CAACAAAG,-0.189
19,CGCGGAGC,0.41
20,AATCCGAG,0.288
21,CGGACGGA,0.397
22,ACGGATTA,0.205
23,ACATCAAC,0.05

row,Sequence,PBM E-score
1,AGGCTTAA,-0.00203
2,AAACGACC,-0.0492
3,AACGGAGT,0.448
4,CATCCATA,-0.123
5,AATCGGTG,0.126
6,ATCCAAGG,0.0179
7,ATATCTCA,0.0231
8,GAGCCGGC,0.325
9,ACGGCGGA,0.37
10,CGGGAGGA,0.25
11,CTCCGCCA,0.391
12,AATCCCCC,0.0792
13,CTAGATAG,-0.28
14,AATATCTC,0.0682
15,ATAAGTAA,0.0323
16,CAGGTTGG,-0.138
17,CTCGGACA,0.435
18,ATTCCAGA,0.0166
19,ATTCCGAG,0.445
20,CTCGGAAC,0.381
21,ATGTCCGA,0.455
22,ATCCGAAT,0.395
23,AACGCCGC,0.339

row,Sequence,PBM E-score
1,GAGTCGCC,0.0773
2,GGGAGTTA,0.195
3,CCGGAGCC,0.422
4,CTACACGC,-0.235
5,ACTACTTA,-0.0798
6,AGTCCGCA,0.372
7,CTCCTTTA,-0.132
8,ATACCTTG,-0.236
9,AGTTGGTA,-0.238
10,AATGCTTC,0.0555
11,TGTCGGAA,0.384
12,CGTATGCC,0.107
13,GAACTACC,0.0269
14,ACTTTGCT,-0.141
15,CGGCCTTA,0.352
16,ACTCGGAC,0.383
17,CGCCGCAC,0.222
18,AGGTTGGG,-0.122
19,ACCAGTCA,-0.036
20,CCGGACAG,0.357
